For some of these results: Entries with a potency or affinity are not part of this list.
How the values were obtained:
Parameters in all cases: scale not given: direction of the effect not stated beside the values
[1] = target: Protein translocase subunit SecA (Escherichia coli (strain K12)) (UniProt P10408); test: Assay to Identify E. coli SecA ATPase Inhibitors; format: functional; conditions: 30 µM
[2] = target: T1, Ubiquitin-activating enzyme e1, putative (Leishmania donovani (strain BPK282A1)) (UniProt E9BSI1); test: Leishmania donovani Ubiquitin Activating Enzyme (LdE1); format: functional; conditions: 30 µM
T1 sequence (whole entry): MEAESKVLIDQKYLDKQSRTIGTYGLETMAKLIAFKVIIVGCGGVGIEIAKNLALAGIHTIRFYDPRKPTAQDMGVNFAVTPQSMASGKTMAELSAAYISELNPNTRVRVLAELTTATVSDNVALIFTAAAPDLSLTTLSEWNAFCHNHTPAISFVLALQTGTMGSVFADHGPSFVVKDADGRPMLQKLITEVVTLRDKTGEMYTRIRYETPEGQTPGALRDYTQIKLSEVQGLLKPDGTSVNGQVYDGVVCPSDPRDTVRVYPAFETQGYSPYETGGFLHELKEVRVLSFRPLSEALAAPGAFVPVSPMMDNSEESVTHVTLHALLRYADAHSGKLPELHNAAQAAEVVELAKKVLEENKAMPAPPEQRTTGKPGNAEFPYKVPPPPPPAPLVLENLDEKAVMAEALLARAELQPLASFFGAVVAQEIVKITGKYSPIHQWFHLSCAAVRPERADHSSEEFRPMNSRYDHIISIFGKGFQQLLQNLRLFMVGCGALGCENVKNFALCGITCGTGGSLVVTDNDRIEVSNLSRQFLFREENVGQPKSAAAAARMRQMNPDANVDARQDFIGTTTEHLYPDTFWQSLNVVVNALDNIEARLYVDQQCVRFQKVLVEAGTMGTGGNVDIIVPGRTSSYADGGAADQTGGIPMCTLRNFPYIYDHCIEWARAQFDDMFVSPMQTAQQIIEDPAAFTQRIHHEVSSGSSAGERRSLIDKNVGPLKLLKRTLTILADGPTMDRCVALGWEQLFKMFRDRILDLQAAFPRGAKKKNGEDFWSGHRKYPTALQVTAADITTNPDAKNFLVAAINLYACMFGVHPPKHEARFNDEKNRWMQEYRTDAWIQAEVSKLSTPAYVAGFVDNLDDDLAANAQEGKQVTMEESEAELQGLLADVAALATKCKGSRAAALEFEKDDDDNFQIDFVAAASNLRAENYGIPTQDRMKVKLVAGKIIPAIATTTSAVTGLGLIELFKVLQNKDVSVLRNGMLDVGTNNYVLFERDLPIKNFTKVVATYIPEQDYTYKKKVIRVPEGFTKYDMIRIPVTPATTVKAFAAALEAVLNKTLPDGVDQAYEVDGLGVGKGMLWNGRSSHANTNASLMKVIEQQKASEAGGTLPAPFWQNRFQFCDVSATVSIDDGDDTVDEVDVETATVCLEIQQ

[3] = target: T2, Aspartate--tRNA(Asp/Asn) ligase (Mycobacterium tuberculosis (strain ATCC 25618 / H37Rv)) (UniProt P9WFW3); test: Assay for Asp RNA synthetase-1 from Mycobacterium tuberculosis; format: functional; conditions: 30 µM; also: in the data most compounds retested in dose-response had high values
T2 sequence (whole entry): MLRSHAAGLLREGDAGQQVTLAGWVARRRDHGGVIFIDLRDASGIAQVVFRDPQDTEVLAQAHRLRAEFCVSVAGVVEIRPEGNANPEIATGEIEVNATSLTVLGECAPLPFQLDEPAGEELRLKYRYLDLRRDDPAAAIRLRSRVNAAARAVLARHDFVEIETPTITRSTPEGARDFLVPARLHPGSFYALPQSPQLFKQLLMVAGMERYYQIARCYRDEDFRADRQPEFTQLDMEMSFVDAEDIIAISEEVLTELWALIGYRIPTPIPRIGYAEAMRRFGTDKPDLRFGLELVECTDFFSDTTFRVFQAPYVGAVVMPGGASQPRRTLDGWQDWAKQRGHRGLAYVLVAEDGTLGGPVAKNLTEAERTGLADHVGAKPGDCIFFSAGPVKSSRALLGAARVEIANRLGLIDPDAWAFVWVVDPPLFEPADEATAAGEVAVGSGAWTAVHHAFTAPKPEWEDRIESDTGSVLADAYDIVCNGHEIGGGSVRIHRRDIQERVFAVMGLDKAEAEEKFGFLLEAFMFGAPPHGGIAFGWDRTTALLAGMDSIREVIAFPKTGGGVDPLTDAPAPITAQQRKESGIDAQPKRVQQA

[4] = target: Sialic acid-binding Ig-like lectin 9 (Homo sapiens) (UniProt Q9Y336); test: Hs-Siglec9 ALPHAscreen SOP 20170721; conditions: 10 µM
Sialic acid-binding Ig-like lectin 9 (Homo sapiens), sequence (Q9Y336 whole entry): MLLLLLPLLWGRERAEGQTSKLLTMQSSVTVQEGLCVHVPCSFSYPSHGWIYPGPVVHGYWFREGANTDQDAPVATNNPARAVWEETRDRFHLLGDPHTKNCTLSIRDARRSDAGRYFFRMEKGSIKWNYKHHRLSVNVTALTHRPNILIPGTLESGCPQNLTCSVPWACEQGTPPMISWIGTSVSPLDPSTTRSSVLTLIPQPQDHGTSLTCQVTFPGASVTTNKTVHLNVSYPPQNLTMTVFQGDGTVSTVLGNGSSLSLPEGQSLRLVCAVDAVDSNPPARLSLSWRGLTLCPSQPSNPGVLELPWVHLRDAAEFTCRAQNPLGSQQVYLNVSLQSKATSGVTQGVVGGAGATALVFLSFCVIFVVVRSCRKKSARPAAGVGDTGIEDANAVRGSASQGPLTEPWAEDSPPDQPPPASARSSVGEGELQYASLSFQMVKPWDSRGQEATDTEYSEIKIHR

Trypanosoma cruzi = test: Trypanosoma cruzi phosphomannomutase and mannose-1-phosphate guanylyltransferase assay; format: functional; conditions: 10 µM
[5] = target: T3, Arginase-2, mitochondrial (Homo sapiens) (UniProt P78540); test: in vitro enzyme assay to detect the production of urea directly proportional to the activity of Arginase II; format: functional; conditions: 33.3 µM; also: in the data most compounds retested in dose-response had high values
T3 sequence (whole entry): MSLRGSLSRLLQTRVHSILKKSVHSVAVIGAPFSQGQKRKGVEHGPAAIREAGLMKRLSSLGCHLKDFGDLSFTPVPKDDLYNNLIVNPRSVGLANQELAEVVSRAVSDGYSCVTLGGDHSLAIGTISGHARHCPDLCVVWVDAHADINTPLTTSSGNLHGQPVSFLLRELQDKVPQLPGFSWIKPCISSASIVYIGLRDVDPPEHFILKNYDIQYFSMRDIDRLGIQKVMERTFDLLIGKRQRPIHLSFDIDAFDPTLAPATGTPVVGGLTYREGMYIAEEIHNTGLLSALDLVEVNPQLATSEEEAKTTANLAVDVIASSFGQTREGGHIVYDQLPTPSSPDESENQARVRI

[6] = target: T4, Proteasome subunit beta (Trypanosoma cruzi) (UniProt O96673); test: Trypanosoma cruzi proteasome chymotrypsin-like activity (TcProtChymo) assay.; also: in the data most compounds retested in dose-response had high values; format: functional; conditions: 9.37 µM
T4 sequence (whole entry): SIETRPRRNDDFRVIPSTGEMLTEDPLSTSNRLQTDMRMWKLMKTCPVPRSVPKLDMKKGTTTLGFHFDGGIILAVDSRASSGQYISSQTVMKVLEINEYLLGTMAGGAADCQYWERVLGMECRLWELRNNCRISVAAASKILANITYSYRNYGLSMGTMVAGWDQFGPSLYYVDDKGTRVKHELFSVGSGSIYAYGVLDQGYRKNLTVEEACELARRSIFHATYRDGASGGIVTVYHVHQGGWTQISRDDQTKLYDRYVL

Homo sapiens = species: Homo sapiens; test: To identify inhibition of the IFN signalling (Jak-Stat) pathway via expression of an eGFP reporter gene under the control of an IFN-stimulated response element (ISRE) containing MxA promoter.; format: functional; conditions: 30 µM
[7] = target: Shiga toxin 2 (Escherichia coli O157:H7) (UniProt P09385+P09386); test: E. coli 0.157:H7 Shiga Toxin SOP - stx2 screening assay; format: functional; conditions: 30 µM
[8] = target: T5, Tyrosyl-tRNA synthetase, putative (Trypanosoma cruzi (strain CL Brener)) (UniProt Q4DSP6); test: Trypanosoma cruzi tyrosyl tRNA synthetase (TcYRS) _High Tyrosine SOP; format: functional; conditions: 30 µM; also: in the data most compounds retested in dose-response had high values
T5 sequence (whole entry): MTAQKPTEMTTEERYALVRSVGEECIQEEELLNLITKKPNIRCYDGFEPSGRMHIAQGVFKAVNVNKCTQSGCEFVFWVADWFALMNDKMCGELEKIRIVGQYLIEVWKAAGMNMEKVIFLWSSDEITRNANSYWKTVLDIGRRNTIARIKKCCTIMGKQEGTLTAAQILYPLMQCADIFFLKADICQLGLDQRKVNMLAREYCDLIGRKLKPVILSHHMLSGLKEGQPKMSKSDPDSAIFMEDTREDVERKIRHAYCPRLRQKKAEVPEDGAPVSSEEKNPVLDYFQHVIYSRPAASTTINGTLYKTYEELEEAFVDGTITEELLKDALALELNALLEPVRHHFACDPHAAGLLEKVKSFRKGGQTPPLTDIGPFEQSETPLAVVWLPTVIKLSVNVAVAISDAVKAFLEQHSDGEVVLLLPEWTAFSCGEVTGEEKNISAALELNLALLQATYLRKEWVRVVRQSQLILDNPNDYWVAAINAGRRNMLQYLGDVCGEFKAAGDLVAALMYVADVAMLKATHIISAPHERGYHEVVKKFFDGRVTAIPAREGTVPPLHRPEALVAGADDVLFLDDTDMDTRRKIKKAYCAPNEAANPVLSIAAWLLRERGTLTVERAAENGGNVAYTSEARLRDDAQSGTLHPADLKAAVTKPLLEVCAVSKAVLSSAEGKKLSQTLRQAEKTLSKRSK

[9] = target: T5, Tyrosyl-tRNA synthetase, putative (Trypanosoma cruzi (strain CL Brener)); test: Trypanosoma cruzi tyrosyl tRNA synthetase (TcYRS) SOP; format: functional; conditions: 30 µM
[10] = target: Chromo domain-containing protein 1 (Saccharomyces cerevisiae (strain ATCC 204508 / S288c) (Baker's yeast)) (UniProt P32657); test: ScCHD-1 Enzyme Inhibition Assay; format: functional; conditions: 30 µM; also: in the data most compounds retested in dose-response had high values
Chromo domain-containing protein 1 (Saccharomyces cerevisiae (strain ATCC 204508 / S288c) (Baker's yeast)), sequence (P32657 whole entry, the tested form may be a part): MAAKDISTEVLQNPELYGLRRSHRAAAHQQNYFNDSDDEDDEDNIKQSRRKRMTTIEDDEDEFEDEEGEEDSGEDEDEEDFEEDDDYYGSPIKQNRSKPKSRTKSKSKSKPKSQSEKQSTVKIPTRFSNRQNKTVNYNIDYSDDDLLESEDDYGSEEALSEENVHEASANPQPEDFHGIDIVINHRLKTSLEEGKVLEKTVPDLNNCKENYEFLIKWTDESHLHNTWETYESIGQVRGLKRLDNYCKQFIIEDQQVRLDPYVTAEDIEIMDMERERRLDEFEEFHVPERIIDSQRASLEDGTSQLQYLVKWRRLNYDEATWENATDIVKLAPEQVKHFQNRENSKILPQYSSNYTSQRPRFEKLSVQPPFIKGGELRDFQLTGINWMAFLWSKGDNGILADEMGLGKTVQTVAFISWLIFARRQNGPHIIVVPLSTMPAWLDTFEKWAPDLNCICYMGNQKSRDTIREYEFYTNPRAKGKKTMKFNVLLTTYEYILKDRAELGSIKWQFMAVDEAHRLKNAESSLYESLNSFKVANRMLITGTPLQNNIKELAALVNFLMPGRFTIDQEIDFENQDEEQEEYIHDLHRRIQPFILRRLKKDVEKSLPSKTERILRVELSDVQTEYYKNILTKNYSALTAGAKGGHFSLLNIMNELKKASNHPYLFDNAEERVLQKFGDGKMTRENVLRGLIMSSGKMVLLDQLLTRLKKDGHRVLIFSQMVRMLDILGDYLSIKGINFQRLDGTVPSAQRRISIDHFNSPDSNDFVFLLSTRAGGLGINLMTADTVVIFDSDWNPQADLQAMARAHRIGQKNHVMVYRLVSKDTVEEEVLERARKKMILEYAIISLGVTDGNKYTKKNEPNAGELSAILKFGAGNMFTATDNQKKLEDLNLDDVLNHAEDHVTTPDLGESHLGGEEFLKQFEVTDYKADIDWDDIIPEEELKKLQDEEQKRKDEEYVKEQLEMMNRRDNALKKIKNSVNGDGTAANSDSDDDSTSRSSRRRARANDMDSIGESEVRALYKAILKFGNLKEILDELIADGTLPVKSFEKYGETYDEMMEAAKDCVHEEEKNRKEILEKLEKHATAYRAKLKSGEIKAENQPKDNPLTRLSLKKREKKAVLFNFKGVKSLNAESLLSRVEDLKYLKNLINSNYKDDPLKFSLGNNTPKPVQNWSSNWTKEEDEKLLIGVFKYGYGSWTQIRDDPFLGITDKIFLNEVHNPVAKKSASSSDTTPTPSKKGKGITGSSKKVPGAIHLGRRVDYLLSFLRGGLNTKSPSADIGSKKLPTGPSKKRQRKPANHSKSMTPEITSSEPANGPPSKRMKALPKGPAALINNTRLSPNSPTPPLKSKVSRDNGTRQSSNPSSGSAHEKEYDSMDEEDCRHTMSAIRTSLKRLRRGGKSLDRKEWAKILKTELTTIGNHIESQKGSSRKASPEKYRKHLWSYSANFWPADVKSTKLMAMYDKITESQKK

Protein translocase subunit SecA (Escherichia coli (strain K12)), sequence (P10408 whole entry): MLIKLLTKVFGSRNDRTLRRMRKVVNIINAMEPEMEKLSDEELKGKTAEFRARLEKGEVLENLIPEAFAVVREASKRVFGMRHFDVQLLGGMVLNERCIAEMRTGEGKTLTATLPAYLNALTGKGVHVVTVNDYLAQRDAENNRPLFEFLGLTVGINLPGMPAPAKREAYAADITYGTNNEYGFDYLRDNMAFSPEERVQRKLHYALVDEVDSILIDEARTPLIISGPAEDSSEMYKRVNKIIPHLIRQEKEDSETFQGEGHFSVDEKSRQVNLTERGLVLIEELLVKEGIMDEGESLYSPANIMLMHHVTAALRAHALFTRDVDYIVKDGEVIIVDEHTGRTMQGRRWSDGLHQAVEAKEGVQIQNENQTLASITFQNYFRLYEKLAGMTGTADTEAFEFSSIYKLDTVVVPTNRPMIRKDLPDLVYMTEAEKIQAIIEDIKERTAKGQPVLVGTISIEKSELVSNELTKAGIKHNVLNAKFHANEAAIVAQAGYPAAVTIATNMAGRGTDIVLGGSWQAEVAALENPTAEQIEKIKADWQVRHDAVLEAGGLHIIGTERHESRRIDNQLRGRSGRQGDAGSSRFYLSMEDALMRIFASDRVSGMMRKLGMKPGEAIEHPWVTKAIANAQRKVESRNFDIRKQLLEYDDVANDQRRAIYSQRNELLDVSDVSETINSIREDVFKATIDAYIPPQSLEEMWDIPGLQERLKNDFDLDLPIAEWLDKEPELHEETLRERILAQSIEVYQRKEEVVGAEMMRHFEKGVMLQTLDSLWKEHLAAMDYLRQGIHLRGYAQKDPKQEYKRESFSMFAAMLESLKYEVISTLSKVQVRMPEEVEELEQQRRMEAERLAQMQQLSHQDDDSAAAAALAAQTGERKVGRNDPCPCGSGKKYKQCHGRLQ

SMILES | Percent Effect [1] [%] | Percent Effect [2] [%] | Percent Effect [3] [%] | Percent Effect [4] [%] | Percent Effect (Trypanosoma cruzi) [%] | Percent Effect [5] [%] | Percent Effect [6] [%] | Percent Effect (Homo sapiens) [%] | Percent Effect [7] [%] | Percent Effect [8] [%] | Percent Effect [9] [%] | Percent Effect [10] [%]
c1cnc(N2CCC3(CCN(CC4CCOC4)C3)CC2)nc1 (stereo unspecified) | -3.76 | 6.49 | 8.74 | -2.65 | -2.63 | 0.405 | 10.2 | 0.479 | -3.12 | 2.63 | 7.69 | -4.21
CCc1nc(CN2CCN(C(=O)Cc3c(C)noc3C)CC2)cs1 | -0.475 | 12.8 | -3.43 | -11.1 | 2.72 | 2.87 | 6.06 | 10.4 | -8.34 | 6.22 | 13.2 | -5.04
Cc1noc(C)c1CN1CC[C@H]2OCC[C@@]2(C(=O)N2CCCO2)C1 | -4.42 | 6.49 | 6.12 | -7.21 | -3.6 | 3.24 | 16.5 | -11.1 | -3.97 | 11.1 | 10.3 | 3.94
O=C1C[C@H]2[C@H](CCN2Cc2ccccn2)N1CC1CC1 | -3.35 | 11.7 | 1.05 | -4.27 | -5.25 | 5.02 | 12.4 | 12.4 | -21.2 | 6.76 | 2.5 | -6.54
O=C1CC[C@H]2[C@H](CCN2Cc2ccccn2)N1CC1CCOCC1 | -3.55 | 9.09 | -4.23 | -1.65 | -5.63 | 2.74 | 3.35 | 8.69 | -14 | -0.966 | 2.5 | -0.494
Cn1cc(CN2C[C@@H]3[C@@H](C2)OCC(=O)N3Cc2ccncc2)cn1 | -5.79 | 3.9 | 4.5 | -1.61 | 1.07 | 0.81 | 15.8 | 8.18 | 1.35 | -0.526 | 17.9 | 0.0412
c1ccc(N2CCCC3(CCN(Cc4cccs4)C3)C2)nc1 (stereo unspecified) | -7.4 | 16.9 | -1.46 | -2.35 | -2.81 | -0.913 | 10.4 | 17.3 | 5.58 | 1.93 | -2.5 | -9.64
NC[C@H]1[C@H]2CN(Cc3ccccc3)C[C@@H]12 | -1.98 | 19.5 | -0.091 | 2.06 | -0.938 | 1.83 | 7.81 | 31 | -5.17 | 4.83 | 15 | -6.97
O=C(Cn1ccc2c(Cl)cccc21)N1CCC2(CC1)OCCO2 | -2.33 | 10.8 | 0.188 | 5.66 | 1.46 | 49.3 | 11.8 | 12.8 | 1.14 | 4.79 | 19.5 | -2.23
CC1CCN(C(CNC(=O)CCn2cccn2)c2cccs2)CC1 (stereo unspecified) | – | – | -0.241 | – | – | – | – | – | – | – | – | –
O=C(Cc1ccc(-n2cccn2)cc1)N1CCN2CCCCC2C1 (stereo unspecified) | -4.18 | -10.7 | -7.19 | 2.63 | -5.42 | 3.55 | 9.58 | 0.299 | -24.9 | 1.58 | 5.13 | -13.6
